Pf growth 48h – P. falciparum growth inhibition at 48 hours (one generation); P. falciparum luciferase growth in erythrocytes, 48 h; Potency, µM (titrated, usually from 28.7 µM), without a hit: top-dose activity change, negative = inhibition, usual class: inhibitors; 310,000 tested, 5.9% active; AID 504832; note: potency is the fitted concentration of half-maximal effect; % is set by controls: 0 for no effect and ±100 for the full control effect
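A one-generation exposure of luciferase-tagged malaria parasites in RPMI 1640/Albumax erythrocyte culture, 37 C and 5% CO2. Inhibition is inferred from decreased luminescence after adding detection reagent.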
Sm TGR inh – inhibitors of Schistosoma mansoni thioredoxin glutathione reductase; 360,000 tested, 3% active; purified TGR, DTNB reduction, TNB absorbance 405 nm; Potency, µM (titrated, usually from 114 µM), for the others: at the top dose activity change, negative = inhibition, actives largely listed as inhibitors; AID 485364; Q962Y6; note: potency is the fitted concentration of half-maximal effect; % is set by controls: 0 for no effect and ±100 for the full control effect; nearly all actives have a fitted effect of over 60% in size
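Kinetic colorimetric format: TGR-catalysed, NADPH-driven DTNB reduction monitored via TNB absorbance. Enzyme dispensed at 20 nM; compound exposure 15 min at room temperature before reaction start.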
SARS PLpro yeast-1 – inhibitors of SARS-CoV papain-like protease in yeast. Potency, µM (highest dose often 32.9 µM), inactives show top-dose activity, positive = growth rescue, usual class: activators. 330,000 tested, 0.19% active. S. cerevisiae expressing SARS-CoV PLpro, growth rescue. AID 485353; calls by dose curve; note: potency is the fitted concentration of half-maximal effect; 0% is about no effect; nearly all actives have a fitted effect of over 55% in size
Pf growth 96h – P. falciparum growth inhibition at 96 hour, primary screen for plastid delayed-death inhibitors. P. falciparum luciferase reporter growth, 96 h. Potency, µM (doses to about 28.7 µM), without a hit: at the highest dose activity change, negative = inhibition, actives largely listed as inhibitors. 320,000 tested, 6.9% active; note: potency is the fitted concentration of half-maximal effect; % is set by controls: 0 for no effect and ±100 for the full control effect
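Luminescence readout: decreased luciferase signal marks inhibited growth of reporter-expressing P. falciparum in infected red cells (2% hematocrit, 0.05% parasitemia final), exposed to compound two generations (96 h, 37 C, 5% CO2).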
HCMV inh – blocks human cytomegalovirus replication | HFF cells, HCMV-luciferase reporter, 72 h; stronger effect = lower value | AID 1259415 | 410,000 tested, 4.5% active | activity change, negative = inhibition, % at 57.5 µM; in the data active = activity change below about -60%; inconclusive = no clear call, values can overlap the other calls; inactive = above about -39%; note: % is set by controls: 0 for no effect and ±100 for the full control effect
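Compounds were evaluated in HFFs infected with an HCMV luciferase reporter virus (MOI 1 PFU/cell). Luciferase in lysates collected 72 h post infection served as the replication measure.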
HCV inh – blocks hepatitis C virus. 340,000 tested, 3.4% active. Potency, µM (doses to about 41.8 µM), inactives show at the highest dose activity change, negative = inhibition, most hits filed as inhibitors. Huh7.5.1 HCVcc-Cre infection, luciferase reporter, 44 h. AID 651820; note: potency is the fitted concentration of half-maximal effect; % is set by controls: 0 for no effect and ±100 for the full control effect
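After 44 h co-culture of compound, cells and HCVcc-Cre (~0.5 moi), substrate is added for 15 min at room temperature and luciferase measured over 15 sec. Cells were seeded at 1,000/well and pre-cultured 4 h.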
SARS PLpro yeast-2 – Inhibits SARS-CoV PLP in yeast, hit validation; calls only; 1,000 tested, 19% active; shares compounds with SARS PLpro yeast-1; yeast expressing SARS-CoV PLpro, growth phenotype rescue; call rule not given here
Numbers without * were called inactive; i = inactive; ? = inconclusive; . = no result shown; + = active, no number. In the library only some 15% were active in any assay of this set; here they are far more common. Unless noted, calls come from the whole dose curve; as a rule, active = well fitted curve in the direction sought with a large enough effect; inconclusive = small, poorly fitted or top-dose-only effect, or another doubt; inactive = no such curve, though single readings can be large; an effect the other way counts as inactive or inconclusive.

SMILES	Pf growth 48h	Sm TGR inh	SARS PLpro yeast-1	Pf growth 96h	HCMV inh	HCV inh	SARS PLpro yeast-2
COc1ccc(OC)c(-c2cc(C(=O)Nc3ccc(F)cc3F)no2)c1	-3.2%	1.7%	0.9%	5.0%	12.0	2.9%	.
O=C(Nc1cccnc1)/C(N=Nc1cccnc1)=C(\O)c1ccccc1	?	-4.4%	-14.6%	?	-34.1	?	.
O=C(NC1CCC(O)CC1)c1ccc(Br)o1 (configuration not stated)	.	.	4.47µM*	.	19.8	25.3%	i
COc1ccc(OC)c(CNC(=O)c2cc3ccc4cccnc4c3[nH]2)c1	.	30.2%	.	.	-7.3	.	.
CC(C)NC(=S)N/N=C/c1cc(Br)ccc1O	2.08µM*	-17.9%	?	1.65µM*	-21.5	?	+
Cc1ccccc1OCCOC(=O)c1cc(S(=O)(=O)N2CCCCC2)ccc1N1CCOCC1	13.1µM*	-14.2%	10µM*	?	-38.1	11.2µM*	?
COc1ccc(C2C(C(=O)c3ccco3)=C(O)C(=O)N2Cc2cccnc2)cc1OC (configuration not stated)	0.6%	5.2%	-0.9%	30.5%	-21.1	6.7%	.
COc1ccc(C(=O)N/N=C/c2sc3ccccc3c2O)cc1	?	-23.2%	2.82µM*	?	.	?	i
Cc1nnc2c(Nc3cccc(O)c3)nc3ccccc3n12	.	2.5%	.	.	33.3	.	.
Cc1ccc(C(=O)CCc2ccc(N)cc2)cc1	60.7%	-16.3%	0.4%	55.8%	24.1	?	.
Cc1ccc(C)c(N2CCN(C(=O)C3CCCN(S(=O)(=O)c4c(C)[nH]c(=O)[nH]c4=O)C3)CC2)c1 (configuration not stated)	.	4.0%	10µM*	0.0%	.	18.5%	i
COc1ccccc1CNC(=O)c1cnccn1	.	-3.1%	-5.9%	-9.2%	30.0	.	.
CCOC(=O)C1(C(=O)OCC)C(C)CC(=O)N1c1ccccc1OC (configuration not stated)	.	.	.	.	4.3	.	.
O=C(Nc1ccc(NC(=O)c2ccco2)cc1)c1ccc2c(c1)OCO2	.	-21.0%	?	-15.6%	?	-14.0%	+
CC(=O)Nc1ccc(NC(=O)C(C)Sc2n[nH]c(-c3ccc(C)cc3)n2)cc1 (configuration not stated)	21.4%	2.8%	-1.9%	-7.7%	57.0	-8.3%	.
CC(C)C(=O)NC(c1cccc([N+](=O)[O-])c1)c1ccc2cccnc2c1O (configuration not stated)	3.7µM*	-28.4%	3.16µM*	26.1%	-104.8*	3.98µM*	i
CC(OC(=O)c1nn(C)c(=O)c2ccccc12)C(=O)Nc1ccc(S(N)(=O)=O)cc1 (configuration not stated)	-29.3%	-10.9%	-25.3%	-5.4%	2.9	-8.8%	.
COc1ccc(S(=O)(=O)N2CCCCC2)cc1C(C)C	?	-0.3%	?	?	17.2	0.2%	i
COc1ccccc1Nc1nc(N)nc(CSC(=S)N2CCC(C)CC2)n1	?	3.5%	15.8µM*	?	-5.4	1.2%	i
CCOc1ccc(NC(=O)CN(C)C(=O)C2CCN(C(=O)c3ccc(Cl)cc3)CC2)cc1OCC	?	-5.3%	-12.0%	8.6%	0.0	-13.7%	.
O=C(N/N=C/c1c(O)n(-c2ccccc2Cl)c(=O)c2ccccc12)c1cccnc1	?	-21.9%	5.62µM*	?	25.2	3.9%	i
Cc1nn(C)cc1/C=N/NC(=S)Nc1ccc(Cl)cc1Cl	35.5%	7.9%	?	-23.7%	-32.2	-26.4%	+
O=C(COc1ccccc1)NCc1nnc2c3ccccc3c(-c3ccccc3)nn12	?	-11.2%	.	?	-63.0*	0.3%	i
CCOC(=O)Cn1c2ccccc2n2nc(CCC(=O)O)c(=O)nc12	31.2%	-2.1%	0.4%	?	-39.5	15.1%	.
Cc1csc(CNC(=O)C2CCC(=O)N(CCc3cccc(F)c3)C2)n1 (configuration not stated)	-1.7%	2.8%	5.0%	-19.0%	15.8	.	.
SMILES	Pf growth 48h	Sm TGR inh	SARS PLpro yeast-1	Pf growth 96h	HCMV inh	HCV inh	SARS PLpro yeast-2
N/C(=N\OC(=O)COc1ccccc1)c1ccncc1	64.5%	17.1%	-0.4%	85.8%	132.6	12.3%	.
Cc1ccc(C2(C)NC(=O)N(CC(=O)NCc3cccs3)C2=O)cc1 (configuration not stated)	-27.2%	4.1%	?	3.3%	11.9	?	i
COc1ccc(CNC(=O)c2ccc(S(=O)(=O)N3CCCC3)cc2)cc1OC	.	0.8%	?	?	-14.9	11.9%	i
Cc1ccc(S(=O)(=O)c2nc(NCCN(C)C)sc2Cl)cc1	.	-19.2%	?	?	?	-17.5%	i
Cc1occc1C(=O)Nc1ccc([N+](=O)[O-])cc1Br	29.2%	-0.1%	-5.5%	27.3%	7.0	4.9%	.
c1ccc(N2CCN(CCc3nnc4n3CCCCC4)CC2)cc1	-9.1%	-8.2%	?	.	21.1	11.0%	i
COc1ccc(C(=O)CC(=O)C(=O)NCCc2cccc(C)c2)cc1	-7.8%	4.9%	20µM*	11.7%	10.1	-2.6%	+
CCOc1ccc(CNC(=O)C2CCN(S(=O)(=O)c3ccc4c(c3)CCCC(=O)N4)CC2)cc1	9.28µM*	-13.5%	?	9.28µM*	1.2	-20.4%	+
CN1OC2C(=O)N(c3ccccc3)C(=O)C2C1c1ccc(F)cc1 (configuration not stated)	5.2%	-1.9%	?	0.3%	21.1	.	i
CCOC(=O)c1ccc(NC(=O)C2CCN(C(=O)c3ccc(OC)c(OC)c3)CC2)cc1	?	0.7%	?	.	-17.0	10µM*	i
Nc1nc(SCc2ccccc2Cl)nc2nc3c(cc12)CCCC3	?	9.0%	?	-17.4%	-28.2	.	i
COc1cccc(NC(=S)Nc2ccc(O)cc2)c1	20.4%	?	0.1%	64.2%	.	-19.2%	.
O=C(Nc1nnc(CCN2CCOCC2)s1)C1CCCCC1	-2.2%	1.3%	9.8%	.	37.4	15.3%	.
O=C(N/N=C/c1sc2ccccc2c1O)c1cccc2ccccc12	?	-10.7%	2.82µM*	-119.6%	-104.2*	1.78µM*	i
C=CCc1cccc(/C=N/NC(=O)CCCNc2ccc(C)cc2)c1O	-7.6%	-13.1%	14.1µM*	?	12.3	-10.6%	+
CC1(C(=O)NS(=O)(=O)c2ccc(Br)cc2)CCN1C(=O)Cc1ccsc1 (configuration not stated)	.	.	.	.	-10.6	.	.
COCC(C)n1c(SCC(=O)NC(=O)NCc2ccccc2)nc2ccccc2c1=O (configuration not stated)	.	.	1.4%	.	76.4	?	.
c1ccc2c(c1)CC1(CCCCC1)n1nnnc1-2	-9.9%	0.8%	14.1µM*	-23.9%	?	-8.4%	i

Bioassay records from PubChem.
